# Target: GHDC
# Assay: pooled miR-30 sensor sort-seq; sequence = guide strand
# Details: shRNA
# Further: reference of the scale not given here.
row,Sequence,sensor-assay potency score (higher = more potent)
1,AGAAGTTCGACAGCCGTCCCAG,-0.973
2,TAGCTCTTCACCATCAGTCTCC,0.0115
3,TTTTCCTCTGACAGATTCCTCA,-0.542
4,TCCACTGTCTTCCTGCTGGGTC,-1.07
5,TTGTAGGCACCAACCACTCGCA,-0.926
6,TGCTGCTCTCCACACAGCCATG,-2.06
7,TCAGAGAACAGGTCTTCACCAA,0.187
8,CTGCTCTCCACTGTCTTCCTGC,-1.58
9,TTCCTCTGACAGATTCCTCAGC,-0.103
10,ATTGTAGGCACCAACCACTCGC,0.0645
11,TTATGTCTGTGCTCCTTCTGAG,-0.0646
12,TCCAGCCTGCAGATGAACCTGA,-0.985

# Target: GHRL
# Assay: as above
# Details: shRNA
row,Sequence,sensor-assay potency score (higher = more potent)
1,TGAGCTTGTACAACAGTCGTGG,0.776
2,TTTCTCTGCTGGACTCTCTGGT,0.0983
3,TGCTTGACCTCCATCTTCCGGG,-0.583
4,TCTCTGCTGGACTCTCTGGTGT,-0.98
5,TTGACCTCCATCTTCCGGGCGG,-0.454
6,TTCTGCTTGACCTCCATCTTCC,-0.0657
7,TCTTCGACTCCTTTCTCTGCTG,-0.622
8,TACTGAACCCCTGACAGCTTGA,-0.592
9,TTCTCTGCTGGACTCTCTGGTG,-0.904
10,TGTCCTGAAGAAACTTCCCCAG,-1.03
11,TTGATTCCAACATCAAAGGGGG,0.299
12,TAGAGCTCGGGGCTGCAGCTTG,-0.899

# Target: GHR
# Assay: as above
# Details: shRNA
row,Sequence,sensor-assay potency score (higher = more potent)
1,TTTCTGAATATCTGCATTGCGT,-0.999
2,TCATACTCCAGAACCATCCATC,-0.368
3,TAATCTTTGGAACTGGAACTGG,-0.523
4,TATGAATGGAGGTATAGTCTGG,0.0222
5,TTAGCTTGATACAATAAGGTAT,0.218
6,TGAACTTGGATTGCTTAGCTGA,0.127
7,TTCATCAACAGAGAAACACTTT,0.81
8,TAGAAGTCTGTCTGTGTCTGAT,-0.00194
9,TTAGAAGTCTGTCTGTGTCTGA,0.716
10,TAGCTCAATAAATTCAACCCAA,-0.0787
11,TTCTGGTATAGAACAGCTGTAT,-1.1

# Target: GHSR
# Assay: as above
# Details: shRNA
row,Sequence,sensor-assay potency score (higher = more potent)
1,TTGAACCCCGGCTCTTCGCTGG,-0.129
2,TGGAAAATAAATATCGCCCTAC,-0.395
3,AAGTCTGAACACTGCCACCCGG,-1.26

# From the OligoGym collection
